# Results from ChEMBL document CHEMBL2218924, “A broad activity screen in support of a chemogenomic map for kinase signalling research and drug discovery” (Biochem J, 2013).
# Columns and labels:
# [1] = target: Glycogen synthase kinase-3 alpha (Homo sapiens) (UniProt P49840); settings: at 1 µM
# [2] = target: Glycogen synthase kinase-3 alpha (Homo sapiens) (UniProt P49840); settings: at 10 µM
# [3] = target: Homeodomain-interacting protein kinase 2 (Homo sapiens) (UniProt Q9H2X6); settings: at 1 µM
# Homeodomain-interacting protein kinase 2 (Homo sapiens), sequence (Q9H2X6 whole entry, looked up): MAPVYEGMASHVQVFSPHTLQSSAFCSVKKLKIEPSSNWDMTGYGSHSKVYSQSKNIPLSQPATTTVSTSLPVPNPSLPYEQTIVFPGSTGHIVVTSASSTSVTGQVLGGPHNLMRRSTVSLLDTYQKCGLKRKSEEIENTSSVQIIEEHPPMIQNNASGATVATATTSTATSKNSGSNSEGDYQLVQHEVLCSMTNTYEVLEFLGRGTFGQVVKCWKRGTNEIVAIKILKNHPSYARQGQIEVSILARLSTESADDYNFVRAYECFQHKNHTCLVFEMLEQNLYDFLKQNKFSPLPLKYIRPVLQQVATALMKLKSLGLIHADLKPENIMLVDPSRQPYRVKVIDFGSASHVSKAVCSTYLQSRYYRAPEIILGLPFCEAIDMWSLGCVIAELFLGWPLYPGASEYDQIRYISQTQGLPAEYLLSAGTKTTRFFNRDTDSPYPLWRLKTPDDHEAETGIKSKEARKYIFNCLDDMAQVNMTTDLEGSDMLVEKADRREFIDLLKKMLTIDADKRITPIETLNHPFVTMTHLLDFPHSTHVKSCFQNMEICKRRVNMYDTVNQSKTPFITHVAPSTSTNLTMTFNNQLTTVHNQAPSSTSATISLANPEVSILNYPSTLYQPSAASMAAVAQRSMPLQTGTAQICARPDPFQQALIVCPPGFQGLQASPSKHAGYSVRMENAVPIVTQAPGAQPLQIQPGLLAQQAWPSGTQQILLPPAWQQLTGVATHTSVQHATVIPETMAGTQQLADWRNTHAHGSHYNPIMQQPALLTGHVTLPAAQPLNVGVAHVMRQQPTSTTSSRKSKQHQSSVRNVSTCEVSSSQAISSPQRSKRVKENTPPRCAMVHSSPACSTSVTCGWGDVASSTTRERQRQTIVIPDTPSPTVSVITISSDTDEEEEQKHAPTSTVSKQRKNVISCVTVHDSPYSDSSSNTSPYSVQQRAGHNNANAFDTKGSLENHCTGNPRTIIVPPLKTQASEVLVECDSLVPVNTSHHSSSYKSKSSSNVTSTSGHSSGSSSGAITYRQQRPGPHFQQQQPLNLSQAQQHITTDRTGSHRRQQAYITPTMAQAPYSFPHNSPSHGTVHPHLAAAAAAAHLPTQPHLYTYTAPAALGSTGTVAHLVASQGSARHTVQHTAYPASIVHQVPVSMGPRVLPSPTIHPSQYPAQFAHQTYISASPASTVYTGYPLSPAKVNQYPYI
# [4] = target: Homeodomain-interacting protein kinase 2 (Homo sapiens) (UniProt Q9H2X6); settings: at 10 µM
# [5] = target: Homeodomain-interacting protein kinase 3 (Homo sapiens) (UniProt Q9H422); settings: at 1 µM
# [6] = target: Homeodomain-interacting protein kinase 3 (Homo sapiens) (UniProt Q9H422); settings: at 10 µM
# [7] = target: T1, Serine/threonine-protein kinase haspin (Homo sapiens) (UniProt Q8TF76); settings: at 1 µM
# T1 sequence (whole entry): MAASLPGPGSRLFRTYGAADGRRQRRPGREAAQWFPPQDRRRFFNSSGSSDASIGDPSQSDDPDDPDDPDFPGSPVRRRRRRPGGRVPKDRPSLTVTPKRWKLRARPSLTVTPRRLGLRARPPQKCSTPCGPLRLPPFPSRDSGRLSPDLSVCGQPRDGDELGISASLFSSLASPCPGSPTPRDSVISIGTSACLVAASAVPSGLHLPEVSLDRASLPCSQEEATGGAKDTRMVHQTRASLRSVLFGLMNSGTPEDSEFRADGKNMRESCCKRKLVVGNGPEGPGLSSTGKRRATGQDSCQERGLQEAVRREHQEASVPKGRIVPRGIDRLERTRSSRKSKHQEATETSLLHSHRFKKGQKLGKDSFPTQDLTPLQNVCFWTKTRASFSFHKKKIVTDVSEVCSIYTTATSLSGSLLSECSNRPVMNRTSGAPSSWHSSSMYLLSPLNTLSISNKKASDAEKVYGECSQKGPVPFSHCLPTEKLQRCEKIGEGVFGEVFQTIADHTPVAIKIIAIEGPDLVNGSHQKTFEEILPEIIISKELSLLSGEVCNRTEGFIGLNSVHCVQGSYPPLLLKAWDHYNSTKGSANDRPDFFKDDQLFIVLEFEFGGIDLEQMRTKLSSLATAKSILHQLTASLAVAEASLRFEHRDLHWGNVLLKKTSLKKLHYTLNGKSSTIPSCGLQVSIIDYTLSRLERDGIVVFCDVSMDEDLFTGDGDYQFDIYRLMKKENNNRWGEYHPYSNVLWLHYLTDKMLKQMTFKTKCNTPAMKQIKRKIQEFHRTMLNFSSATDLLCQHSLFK
# [8] = target: T1, Serine/threonine-protein kinase haspin (Homo sapiens); settings: at 10 µM
# [9] = target: Tyrosine-protein kinase HCK (Homo sapiens) (UniProt P08631); settings: at 1 µM
# Tyrosine-protein kinase HCK (Homo sapiens), sequence (P08631 2-526 limits assumed): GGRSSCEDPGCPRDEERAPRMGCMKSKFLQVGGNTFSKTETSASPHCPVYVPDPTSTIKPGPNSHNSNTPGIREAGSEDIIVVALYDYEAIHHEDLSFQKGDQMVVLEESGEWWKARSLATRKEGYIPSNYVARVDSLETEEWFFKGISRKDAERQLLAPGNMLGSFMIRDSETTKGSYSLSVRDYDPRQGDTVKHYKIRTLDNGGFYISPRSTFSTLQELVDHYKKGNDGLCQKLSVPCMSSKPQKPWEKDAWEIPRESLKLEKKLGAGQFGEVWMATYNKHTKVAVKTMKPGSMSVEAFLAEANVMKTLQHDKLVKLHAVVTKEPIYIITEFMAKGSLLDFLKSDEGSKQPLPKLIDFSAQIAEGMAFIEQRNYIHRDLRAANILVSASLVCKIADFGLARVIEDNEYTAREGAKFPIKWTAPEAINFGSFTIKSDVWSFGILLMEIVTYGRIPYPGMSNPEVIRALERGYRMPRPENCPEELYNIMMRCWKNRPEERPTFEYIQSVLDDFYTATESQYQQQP
# [10] = target: Tyrosine-protein kinase HCK (Homo sapiens) (UniProt P08631); settings: at 10 µM
# [11] = target: Tyrosine-protein kinase HCK (Homo sapiens) (UniProt P08631); settings: at 1 µM; remark: listed apart in the source
# [12] = target: Tyrosine-protein kinase HCK (Homo sapiens) (UniProt P08631); settings: at 10 µM; remark: listed apart in the source
# [13] = target: Insulin-like growth factor 1 receptor (Homo sapiens) (UniProt P08069); settings: at 1 µM
# Insulin-like growth factor 1 receptor (Homo sapiens), sequence (P08069 31-736 limits assumed): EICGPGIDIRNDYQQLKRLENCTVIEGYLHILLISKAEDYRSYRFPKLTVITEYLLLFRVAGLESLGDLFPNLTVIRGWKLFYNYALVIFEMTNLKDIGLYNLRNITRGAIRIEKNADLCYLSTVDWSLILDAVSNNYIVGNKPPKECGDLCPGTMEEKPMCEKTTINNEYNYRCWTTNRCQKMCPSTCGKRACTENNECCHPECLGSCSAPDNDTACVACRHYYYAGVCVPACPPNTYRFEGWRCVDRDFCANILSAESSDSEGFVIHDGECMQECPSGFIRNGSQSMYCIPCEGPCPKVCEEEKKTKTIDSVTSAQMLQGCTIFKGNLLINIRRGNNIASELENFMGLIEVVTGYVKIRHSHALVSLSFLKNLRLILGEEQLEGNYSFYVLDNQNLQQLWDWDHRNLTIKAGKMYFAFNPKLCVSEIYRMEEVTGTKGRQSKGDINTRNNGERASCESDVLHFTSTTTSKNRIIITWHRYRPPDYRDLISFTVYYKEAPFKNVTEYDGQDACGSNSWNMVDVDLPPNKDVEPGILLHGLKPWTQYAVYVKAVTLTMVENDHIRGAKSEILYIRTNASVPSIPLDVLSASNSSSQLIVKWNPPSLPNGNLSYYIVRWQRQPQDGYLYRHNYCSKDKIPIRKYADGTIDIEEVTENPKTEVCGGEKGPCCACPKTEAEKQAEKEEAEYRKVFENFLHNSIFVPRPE
# Insulin-like growth factor 1 receptor (Homo sapiens), sequence (P08069 741-1367 limits assumed): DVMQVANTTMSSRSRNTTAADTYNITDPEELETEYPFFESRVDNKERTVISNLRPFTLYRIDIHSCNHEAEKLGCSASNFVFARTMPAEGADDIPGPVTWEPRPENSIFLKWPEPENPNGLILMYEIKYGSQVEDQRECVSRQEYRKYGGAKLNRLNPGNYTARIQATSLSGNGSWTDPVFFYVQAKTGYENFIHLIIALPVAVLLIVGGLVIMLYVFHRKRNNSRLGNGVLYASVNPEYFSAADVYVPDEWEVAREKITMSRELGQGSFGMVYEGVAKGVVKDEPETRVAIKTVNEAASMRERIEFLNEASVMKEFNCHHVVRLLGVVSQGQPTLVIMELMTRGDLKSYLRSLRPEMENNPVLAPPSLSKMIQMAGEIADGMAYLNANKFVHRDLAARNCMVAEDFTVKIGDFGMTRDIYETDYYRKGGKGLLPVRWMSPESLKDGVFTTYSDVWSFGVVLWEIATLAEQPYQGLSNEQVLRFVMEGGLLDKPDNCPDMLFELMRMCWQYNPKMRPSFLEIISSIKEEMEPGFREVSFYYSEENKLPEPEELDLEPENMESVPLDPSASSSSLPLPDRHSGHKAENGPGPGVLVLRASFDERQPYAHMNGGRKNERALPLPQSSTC
# [14] = target: Insulin-like growth factor 1 receptor (Homo sapiens) (UniProt P08069); settings: at 10 µM
# [15] = target: T2, Protein kinase C zeta type (Homo sapiens) (UniProt Q05513); settings: at 10 µM
# T2 sequence (whole entry): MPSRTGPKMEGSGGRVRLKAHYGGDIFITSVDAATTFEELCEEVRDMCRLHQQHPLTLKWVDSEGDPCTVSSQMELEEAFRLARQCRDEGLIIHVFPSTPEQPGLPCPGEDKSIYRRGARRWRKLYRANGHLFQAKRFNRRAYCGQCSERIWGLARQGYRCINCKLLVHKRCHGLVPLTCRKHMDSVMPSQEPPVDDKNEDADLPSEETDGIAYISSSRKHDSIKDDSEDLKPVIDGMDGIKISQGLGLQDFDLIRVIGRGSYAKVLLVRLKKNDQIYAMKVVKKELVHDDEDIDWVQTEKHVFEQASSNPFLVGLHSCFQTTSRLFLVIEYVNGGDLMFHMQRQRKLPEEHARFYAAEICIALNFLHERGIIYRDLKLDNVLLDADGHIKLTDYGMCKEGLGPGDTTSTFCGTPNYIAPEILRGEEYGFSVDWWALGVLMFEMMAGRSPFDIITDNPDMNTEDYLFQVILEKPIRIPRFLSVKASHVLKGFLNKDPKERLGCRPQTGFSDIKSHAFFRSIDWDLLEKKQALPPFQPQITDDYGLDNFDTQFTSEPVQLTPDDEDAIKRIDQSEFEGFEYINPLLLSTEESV
# [16] = target: Glycogen synthase kinase-3 beta (Homo sapiens) (UniProt P49841); settings: at 10 µM
# [17] = target: T3, Rhodopsin kinase GRK7 (Homo sapiens) (UniProt Q8WTQ7); settings: at 10 µM
# T3 sequence (whole entry): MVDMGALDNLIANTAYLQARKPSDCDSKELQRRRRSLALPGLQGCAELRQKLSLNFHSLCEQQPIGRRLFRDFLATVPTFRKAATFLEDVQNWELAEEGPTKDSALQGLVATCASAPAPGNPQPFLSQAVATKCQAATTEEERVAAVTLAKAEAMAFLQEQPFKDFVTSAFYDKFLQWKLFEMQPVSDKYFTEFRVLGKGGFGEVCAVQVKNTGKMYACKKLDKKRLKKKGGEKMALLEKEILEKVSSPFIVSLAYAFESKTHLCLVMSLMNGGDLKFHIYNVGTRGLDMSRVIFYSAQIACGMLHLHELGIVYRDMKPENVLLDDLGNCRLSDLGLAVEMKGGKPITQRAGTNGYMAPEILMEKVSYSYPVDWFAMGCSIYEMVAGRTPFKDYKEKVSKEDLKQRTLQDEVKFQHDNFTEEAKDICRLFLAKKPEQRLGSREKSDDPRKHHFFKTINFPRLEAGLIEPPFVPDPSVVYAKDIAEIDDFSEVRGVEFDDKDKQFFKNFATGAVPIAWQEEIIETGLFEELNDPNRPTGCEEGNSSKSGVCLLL
# [18] = target: Glycogen synthase kinase-3 beta (Homo sapiens) (UniProt P49841); settings: at 1 µM
# [19] = target: Homeodomain-interacting protein kinase 1 (Homo sapiens) (UniProt Q86Z02); settings: at 1 µM
# Homeodomain-interacting protein kinase 1 (Homo sapiens), sequence (Q86Z02 whole entry, looked up): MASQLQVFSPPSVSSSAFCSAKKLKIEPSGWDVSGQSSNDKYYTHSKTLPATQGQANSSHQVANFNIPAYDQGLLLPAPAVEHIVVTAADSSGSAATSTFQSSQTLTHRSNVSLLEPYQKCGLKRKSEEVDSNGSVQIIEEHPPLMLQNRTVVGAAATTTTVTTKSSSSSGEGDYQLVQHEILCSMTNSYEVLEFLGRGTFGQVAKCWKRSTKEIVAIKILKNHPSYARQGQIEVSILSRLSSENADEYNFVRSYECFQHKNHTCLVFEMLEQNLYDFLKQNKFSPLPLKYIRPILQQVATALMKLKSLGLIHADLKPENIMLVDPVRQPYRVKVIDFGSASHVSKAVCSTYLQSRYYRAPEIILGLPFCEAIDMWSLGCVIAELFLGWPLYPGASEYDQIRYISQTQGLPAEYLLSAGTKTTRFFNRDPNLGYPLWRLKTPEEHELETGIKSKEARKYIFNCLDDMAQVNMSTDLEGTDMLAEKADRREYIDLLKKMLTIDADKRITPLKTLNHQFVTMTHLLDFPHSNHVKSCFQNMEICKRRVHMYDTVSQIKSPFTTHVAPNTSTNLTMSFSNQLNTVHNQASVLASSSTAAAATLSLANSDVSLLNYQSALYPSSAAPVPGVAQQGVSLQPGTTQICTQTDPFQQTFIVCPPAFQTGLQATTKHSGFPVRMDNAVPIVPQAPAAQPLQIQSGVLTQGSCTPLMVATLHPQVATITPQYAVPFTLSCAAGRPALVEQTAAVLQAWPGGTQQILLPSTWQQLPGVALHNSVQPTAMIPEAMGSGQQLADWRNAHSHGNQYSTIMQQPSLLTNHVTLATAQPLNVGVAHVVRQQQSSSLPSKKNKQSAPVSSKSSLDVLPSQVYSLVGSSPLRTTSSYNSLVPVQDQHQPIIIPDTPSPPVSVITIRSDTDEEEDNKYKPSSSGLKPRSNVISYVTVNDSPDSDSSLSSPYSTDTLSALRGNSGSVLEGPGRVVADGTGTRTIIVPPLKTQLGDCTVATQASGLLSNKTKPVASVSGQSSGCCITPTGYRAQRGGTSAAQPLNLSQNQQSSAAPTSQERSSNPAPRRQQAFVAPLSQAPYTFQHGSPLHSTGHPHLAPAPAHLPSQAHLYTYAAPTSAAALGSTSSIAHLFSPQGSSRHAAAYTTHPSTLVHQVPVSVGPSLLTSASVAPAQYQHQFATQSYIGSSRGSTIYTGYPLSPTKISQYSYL
# [20] = target: Homeodomain-interacting protein kinase 1 (Homo sapiens) (UniProt Q86Z02); settings: at 10 µM
# Glycogen synthase kinase-3 alpha (Homo sapiens), sequence (P49840 2-483 limits assumed): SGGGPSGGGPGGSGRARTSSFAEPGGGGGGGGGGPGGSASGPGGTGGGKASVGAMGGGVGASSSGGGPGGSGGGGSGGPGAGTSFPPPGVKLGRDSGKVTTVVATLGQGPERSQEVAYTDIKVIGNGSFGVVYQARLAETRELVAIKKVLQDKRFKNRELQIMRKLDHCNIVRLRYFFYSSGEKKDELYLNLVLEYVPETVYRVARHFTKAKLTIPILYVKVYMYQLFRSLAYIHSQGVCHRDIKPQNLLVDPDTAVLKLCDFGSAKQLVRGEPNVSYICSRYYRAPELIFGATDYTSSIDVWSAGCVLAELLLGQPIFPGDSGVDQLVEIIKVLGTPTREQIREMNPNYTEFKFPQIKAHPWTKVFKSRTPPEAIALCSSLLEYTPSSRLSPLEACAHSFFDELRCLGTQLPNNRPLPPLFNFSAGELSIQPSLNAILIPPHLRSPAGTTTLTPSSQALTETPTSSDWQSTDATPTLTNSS
smiles,measurement,setting,value
c1ccc(-c2cnc(Nc3ccc(OCCN4CCCC4)cc3)s2)cc1,residual activity,[1],109%
same,residual activity,[2],133%
same,residual activity,[3],67%
same,residual activity,[4],19%
same,residual activity,[5],78%
same,residual activity,[6],31%
same,residual activity,[7],77%
same,residual activity,[8],51%
same,residual activity,[9],57%
same,residual activity,[10],24%
same,residual activity,[11],71%
same,residual activity,[12],11%
same,residual activity,[13],119%
same,residual activity,[14],108%
same,residual activity,[15],109%
NC(=O)c1cccc(-c2cc(Nc3ccc(OC(F)(F)F)cc3)ncn2)c1,residual activity,[1],98%
same,residual activity,[2],82%
same,residual activity,[16],64%
same,residual activity,[7],84%
same,residual activity,[8],65%
NCCNc1ncc(C(N)=O)c(Nc2cccc(C(F)(F)F)c2)n1,residual activity,[16],26%
same,residual activity,[7],44%
same,residual activity,[8],7%
same,residual activity,[9],78%
same,residual activity,[10],22%
same,residual activity,[11],64%
same,residual activity,[12],14%
same,residual activity,[13],127%
same,residual activity,[15],112%
Cn1sc(=O)n(Cc2ccccc2)c1=O,residual activity,[17],77%
same,residual activity,[3],94%
same,residual activity,[4],94%
same,residual activity,[7],77%
same,residual activity,[9],75%
same,residual activity,[10],64%
same,residual activity,[11],89%
same,residual activity,[12],90%
same,residual activity,[13],93%
Fc1ccc(-c2nc3n(c2-c2ccncc2)CCS3)cc1,residual activity,[1],88%
same,residual activity,[2],88%
same,residual activity,[4],91%
same,residual activity,[8],96%
same,residual activity,[9],95%
same,residual activity,[10],94%
COc1ccc(CNC(=O)Nc2ncc([N+](=O)[O-])s2)cc1,residual activity,[18],28%
same,residual activity,[16],14%
same,residual activity,[9],13%
same,residual activity,[10],12%
same,residual activity,[11],52%
same,residual activity,[12],54%
same,residual activity,[14],123%
same,residual activity,[15],105%
COc1ccc(Cl)cc1NC(=O)Nc1cc(C)nc2ccccc12,residual activity,[17],88%
same,residual activity,[19],97%
same,residual activity,[3],98%
same,residual activity,[4],87%
same,residual activity,[5],99%
same,residual activity,[6],98%
same,residual activity,[9],93%
same,residual activity,[10],53%
same,residual activity,[11],100%
same,residual activity,[12],98%
same,residual activity,[13],147%
COc1cc2ncnc(Nc3cccc(Cl)c3)c2cc1OC,residual activity,[1],101%
same,residual activity,[2],121%
same,residual activity,[5],110%
same,residual activity,[9],48%
same,residual activity,[10],13%
same,residual activity,[11],40%
same,residual activity,[12],4%
same,residual activity,[13],111%
same,residual activity,[15],110%
CSc1nc(-c2ccc(F)cc2)c(-c2ccnc(NC(C)c3ccccc3)c2)[nH]1 (centres undefined),residual activity,[2],96%
same,residual activity,[20],97%
same,residual activity,[4],86%
same,residual activity,[9],85%
same,residual activity,[10],51%
same,residual activity,[11],102%
same,residual activity,[12],86%
Nc1n[nH]c2nc3ccccc3nc12,residual activity,[1],81%
same,residual activity,[2],50%
same,residual activity,[18],100%
same,residual activity,[16],80%
same,residual activity,[20],87%
same,residual activity,[3],98%
same,residual activity,[4],59%
same,residual activity,[7],96%
same,residual activity,[8],41%
same,residual activity,[9],75%
same,residual activity,[10],60%
same,residual activity,[12],88%
same,residual activity,[13],121%
same,residual activity,[14],132%
CCN1/C(=C/C(C)=O)Sc2ccc(OC)cc21,residual activity,[2],34%
same,residual activity,[16],63%
same,residual activity,[5],82%
same,residual activity,[6],75%
same,residual activity,[7],17%
same,residual activity,[8],4%
same,residual activity,[9],76%
same,residual activity,[10],71%
same,residual activity,[13],70%
N#C/C(=C\c1ccc(O)c(O)c1)C(=O)NCc1ccccc1,residual activity,[3],101%
same,residual activity,[8],48%
same,residual activity,[9],78%
same,residual activity,[10],70%
same,residual activity,[11],102%
same,residual activity,[12],80%
same,residual activity,[13],144%
same,residual activity,[14],65%
COc1ccc(-c2cnc3c(-c4ccsc4)cnn3c2)cc1,residual activity,[18],87%
same,residual activity,[16],88%
same,residual activity,[3],93%
same,residual activity,[4],95%
same,residual activity,[7],95%
same,residual activity,[8],83%
same,residual activity,[9],59%
same,residual activity,[10],76%
same,residual activity,[13],134%
N#Cc1c(NC(=O)c2cccc3ccccc23)sc2c1CCCC2,residual activity,[1],84%
same,residual activity,[2],80%
same,residual activity,[16],100%
same,residual activity,[5],99%
same,residual activity,[6],99%
same,residual activity,[7],82%
same,residual activity,[8],64%
same,residual activity,[9],63%
same,residual activity,[10],55%
same,residual activity,[13],136%
same,residual activity,[14],128%
same,residual activity,[15],100%
O=C(Nc1ccc(Cl)cc1)c1ccccc1NCc1ccncc1,residual activity,[1],118%
same,residual activity,[2],130%
same,residual activity,[9],80%
same,residual activity,[10],38%
same,residual activity,[13],125%
O=c1c(-c2ccc(F)cc2)c(-c2ccncc2)[nH]n1-c1ccc(Cl)cc1,residual activity,[2],69%
same,residual activity,[18],102%
same,residual activity,[16],56%
same,residual activity,[4],99%
same,residual activity,[8],75%
same,residual activity,[10],61%
same,residual activity,[12],81%
same,residual activity,[14],73%
